Laboratory results taken from PubChem BioAssay AID1527 (The Scripps Research Institute Molecular Screening Center, 2009).
The whole screen tested about 290,000 compounds, of which about 2,600 (0.9%) were called active. This is one part of a sample in which actives are shown more often than they occur.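 How the source made its calls: active means inhibition above the mean of all tested compounds plus 3 SD, cutoff set per screening run (cut at about 7.5% in these data); inactive means the rest.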

System: VIM-2 metallo-beta-lactamase (Pseudomonas aeruginosa)
Assay: inhibition of VIM-2 nitrocefin hydrolysis – biochemical, epi-absorbance readout, Pseudomonas aeruginosa enzyme, primary screen (AID 1527);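 further: red hydrolysis product quenches plate fluorescence so inhibitors raise well fluorescence; 0% = enzyme with DMSO and 100% = DMSO without enzyme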
Details: purified VIM-2, nitrocefin hydrolysis, epi-absorbance fluorescence; at 5.6 µM; hits give high values

inhibition, inactive:
COC(=O)c1ccccc1NC(=S)NC(=O)c1ccccc1F -1.44%
CN(C(=O)c1cccc([N+](=O)[O-])c1)c1ccccc1C(=O)NCc1ccccc1 -1.36%
CCc1ccc(/C=C2\SC(N3CCOCC3)=NC2=O)cc1 -0.98%
COC(=O)CN1C(=O)[C@H]2[C@@H](C3CC3)N3C(=O)CN(Cc4ccc(-c5ccccc5)cc4)C(=O)[C@@]3(Cc3ccccc3)[C@H]2C1=O -2.72%
CSc1nc2ccccc2c(=O)n1Cc1ccc(F)cc1 -1.75%
COc1ccc(CNc2ccc3c(c2)CCC3)cc1OC -1.76%
CCOC(=O)N1CCC(N2Cc3cccc(C(=O)Nc4ccc(S(=O)(=O)N(CC)CC)cc4)c3C2=O)CC1 1.9%
O=C(NCC1CCCO1)c1ccccc1-c1nc(-c2ccccc2Cl)no1 (stereo not given) -2.71%
c1ccc(-c2cc(-c3ccccc3)[nH]n2)cc1 -2.1%
CCOc1ccccc1NC(=S)N1CCN(c2cccc(C)c2C)CC1 -0.35%
CCOc1cccc(-c2nn3c(-c4ccccn4)nnc3s2)c1 1.31%
Cc1c2cnn(CC(=O)NCc3ccccn3)c(=O)c2c(C)n1Cc1ccc(Cl)cc1 -1.23%
Cc1ccc(NC(=O)C2CC2c2ccccc2)cc1 (stereo not given) -1.58%
O=C(C1CCN(S(=O)(=O)c2ccc(Br)s2)CC1)N1CCN(c2ccccc2)CC1 -3.44%
CCOCCn1c(-c2ccccc2)nc2ccccc21 -2.42%
Cc1cc(S(=O)(=O)NCc2ccccn2)c(Cl)cc1Cl -1.51%
O=C(Nn1c(SCc2ccc([N+](=O)[O-])cc2)nc2ccccc2c1=O)c1ccc(F)cc1 1.03%
CN(C)/C=C1/C(=O)Nc2ccccc21 -0.22%
CSc1cccc(NC(=O)CN2C(=O)COc3ccc(S(=O)(=O)N4CCOCC4)cc32)c1 -1.26%
COCCCNC(=S)N(CCN(C)C)Cc1cc2cc3c(cc2[nH]c1=O)OCCO3 1.43%
CCOC(=O)C1(Cc2ccccc2C)CCCN(S(C)(=O)=O)C1 (stereo not given) 2.72%
CCS(=O)(=O)N1CCC(N2CCN(c3ccccc3)CC2)CC1 -1.31%
O=C(COc1ccc2c3c(c(=O)oc2c1)CCCC3)NCC(O)c1ccccc1 (stereo not given) 6.2%
COc1ccc(OC)c(S(=O)(=O)n2c([N+](=O)[O-])cnc2C)c1 -2.01%
COc1ccc(-c2cc(C(=O)N(C)Cc3ccc(OC)c(OC)c3OC)c3ccccc3n2)cc1OC -3.53%
C/C(=N\NS(=O)(=O)c1ccc(Br)cc1)c1cccs1 -5.12%
O=C(NCC(=O)N1CCN(c2ccccc2F)CC1)c1cccs1 -3.61%
COc1cc(S(=O)(=O)N(Cc2cccs2)C2CC2)ccc1-n1cnnn1 -1.52%
CCc1cc(=O)oc2c(C)c(OCC(=O)NCCN3CCOCC3)ccc12 6.89%
Cc1cccc(C)c1NC(=O)CS(=O)CC(=O)N1CCN(c2ccccc2)CC1 (stereo not given) -3.23%
COc1cc(-c2cc(C(=O)OCC(=O)Nc3ccc4c(c3)OCO4)c3ccccc3n2)cc(OC)c1OC 2.83%
CCN(CC)CCNc1ccc(Cl)cc1[N+](=O)[O-] 0.16%
CNc1nc2c(C)cccn2c(=O)c1C=Nc1ccc(OC)cc1 4.33%
CCCCn1c(N)c(N(CC)C(=O)c2ccccc2C(F)(F)F)c(=O)[nH]c1=O -0.36%
Cc1c(C)c2ccc(OCC(=O)N3CCN(c4cccc(Cl)c4)CC3)cc2oc1=O -1.38%
O=c1[nH]c2c(c(=O)n1Cc1ccccc1)CCC2 -3.01%
CCCC1=Nc2cc(C(=O)NCCN3CCCC3)ccc2Sc2ccccc21 -3.66%
COc1ccccc1OCCCC(=O)Nc1ccc2c(c1)OCCO2 -2.36%
COc1ccc(C(CNC(=O)COc2ccccc2OC)N2CCCCC2)cc1 (stereo not given) -0.07%
COCCNC(=O)c1ccc(-n2c(SCc3cccnc3)nc3ccccc3c2=O)cc1 -1.16%
CC(=O)c1nc2ccccc2n1Cc1ccccc1 -0.19%
Cc1ccc(SCC(=O)c2cc(C)c(OC(=S)N(C)C)c(C)c2)cc1 -4.92%
Cc1ccccc1NC(=S)NC(=O)Cc1ccc(Cl)cc1 -0.97%
CC(C)(C)NC(=O)CSC(=Nc1ccccc1F)NC#N -1.17%
Nc1nc(SCc2cccc(Br)c2)n[nH]1 -2.53%
Cc1cccc(CS(=O)(=O)c2ncc(Cl)c(C(=O)Nc3ccc(F)cc3)n2)c1 -3.25%
Oc1ccc(-c2cccc(-c3ccc(O)cc3)c2)cc1 -2.2%
Cc1ccccc1NC(=O)C1CCCN(C(=O)NCc2ccccc2)C1 (stereo not given) -2.35%
COc1ccc(OCCn2ccnc2C)cc1 0.01%

inhibition, active:
COc1cc(NC(=O)C2=C(C)OCCS2)c(Cl)cc1C(=O)NCCN1CCN(C)CC1 25.9%
O=C(Nc1ccc(-n2ccnc2P(=O)(O)c2ccccc2)cc1)c1ccccc1Br 21.4%
O=C(COc1cc2oc(=O)c3c(c2cc1Cl)CCC3)NCCCN1CCOCC1 27.2%
CCc1cc(C(=O)c2ccc(OC)cc2)c(NC(=O)CN2CCN(C)CC2)s1 7.76%
CN(C)CCSc1nc(N)c2c3c(sc2n1)COC(C)(C)C3 10.3%
COc1cc(-c2nn3c(-c4cccc(C)c4)nnc3s2)cc(OC)c1OC 14.8%
O=C(O)CC/C(=C\c1cc2c(cc1Br)OCO2)c1nc2ccccc2s1 7.92%
C=CCn1c(-c2ccccc2OCC)n[nH]c1=S 25.3%
Nc1nnc2c(C(F)(F)F)nc3ccccc3n12 14.8%
Cc1cc(NCc2ccco2)n2c(nc3ccccc32)c1C#N 23.1%
CCCc1[nH]nc2c1C(c1ccc(Br)s1)C(C#N)=C(N)O2 (stereo not given) 8.14%
